Screening data: PubChem BioAssay, National Center for Advancing Translational Sciences (NCATS)
Tau fluor cs: counter-screen for tau fibril formation inhibitors; tau K18 P301L Alexa594 fluorescence, heparin fibrillization; Potency, µM (highest dose often 57.7 µM), for the others: at the highest dose activity change, negative = decrease; actives 0.93% (n = 280,000); further: nearly all actives have a fitted effect of over 55% in size
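Human K18 P301L tau (15 uM unlabeled plus 0.24 uM Alexa 594-labeled, final) in 100 mM sodium acetate pH 7 was mixed with compound and 20 uM heparin and incubated 6 hr at 37 C.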
PLK1 PBD block: inhibitors of human PLK1 polo-box domain binding; P53350; actives 2.8% (n = 360,000); Potency, µM, without a hit: max response, negative = inhibition, most hits filed as inhibitors; Plk1 PBD binding of FITC phosphopeptide, fluorescence polarization; further: series mostly up to about 57 µM; nearly all actives have a fitted effect of over 65% in size
Target sequence (P53350 whole entry, looked up, the tested form may be a part): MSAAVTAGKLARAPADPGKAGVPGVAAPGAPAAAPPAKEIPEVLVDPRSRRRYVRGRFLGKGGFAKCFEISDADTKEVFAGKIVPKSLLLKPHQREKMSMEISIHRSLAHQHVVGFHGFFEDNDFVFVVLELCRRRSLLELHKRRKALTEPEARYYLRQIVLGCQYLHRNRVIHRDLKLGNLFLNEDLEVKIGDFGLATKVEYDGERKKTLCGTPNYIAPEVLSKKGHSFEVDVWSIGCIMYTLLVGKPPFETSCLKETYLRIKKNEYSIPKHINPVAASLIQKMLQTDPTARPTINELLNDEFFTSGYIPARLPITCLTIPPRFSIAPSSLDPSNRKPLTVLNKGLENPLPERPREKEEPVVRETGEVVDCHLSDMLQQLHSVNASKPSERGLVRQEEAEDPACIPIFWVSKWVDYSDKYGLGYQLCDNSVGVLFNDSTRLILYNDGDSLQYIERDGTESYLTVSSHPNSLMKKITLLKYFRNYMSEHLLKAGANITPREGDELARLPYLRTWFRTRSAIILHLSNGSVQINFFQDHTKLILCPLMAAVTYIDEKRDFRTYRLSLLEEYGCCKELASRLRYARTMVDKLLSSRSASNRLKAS
Sfp PPTase inh: Sfp phosphopantetheinyl transferase inhibition. AID 1490. Biochemical Sfp PPTase activity, qHTS. Potency, µM, inactives show largest response in the series, negative = inhibition, most hits filed as inhibitors. actives 3.5% (n = 310,000);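 further: the enzyme is Sfp with the accession as filed and its product quenches rhodamine fluorescence; 0% = enzyme reaction without inhibitor and -100% = no enzyme wells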
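Compounds were incubated with enzyme (final 15 nM) for 15 min at room temperature before substrate addition started the reaction. Fluorescence at 525 nm excitation, 598 nm emission was recorded immediately and after 30 minutes.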
Tau fibril ThT: blocks human tau fibril formation measured by thioflavin T | recombinant tau K18 P301L, heparin-induced fibrillization, ThT fluorescence | P10636 | actives 2.1% (n = 270,000) | AID 1460 | Potency, µM (doses to about 57.4 µM), without a hit: top-dose activity, negative = inhibition, hits mostly inhibitors; further: nearly all actives have a fitted effect of over 55% in size
Target sequence (P10636 561-689 P618L limits assumed): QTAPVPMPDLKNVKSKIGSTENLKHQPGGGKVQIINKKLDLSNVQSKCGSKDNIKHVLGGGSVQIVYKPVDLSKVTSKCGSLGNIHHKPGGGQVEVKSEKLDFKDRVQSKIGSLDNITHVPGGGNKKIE
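Using a mix of unlabeled (15 uM) and Alexa 594-labeled (0.24 uM) tau K18 P301L, heparin-triggered fibrillization over 6 hr at 37 C was scored by ThT fluorescence.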
VDR inh: inhibitors of human vitamin D receptor; VDR-SRC2-3 peptide fluorescence polarization, 2 h; actives 0.93% (n = 400,000); Potency, µM, for inactives: max response, negative = inhibition, usual class: inhibitors; AID 504847; P11473
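Signal is fluorescence polarization, reporting how far test compounds block the interaction of VDR with the SRC2-3 coregulator peptide after a 2 h room-temperature incubation.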
Tau FP inhib: tau fibrillization inhibition (FP). K18 P301L tau heparin fibrillization, Alexa594 FP, 6 h. Potency, µM (titrated, usually from 57.7 µM), for the others: at the top dose activity, negative = inhibition, actives largely listed as inhibitors. actives 0.39% (n = 280,000). AID 1468; further: nearly all actives have a fitted effect of over 55% in size
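K18 P301L tau (15 uM unlabeled/0.24 uM Alexa 594-labeled, final) + compound + heparin 20 uM final; 100 mM NaOAc pH 7; 6 hr 37 C; ThT 30 uM final added, 1 hr RT; FP ex 555/em 632 nm.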
Active calls of the source: *; ? = inconclusive; . = no result shown; ! = a repeat was not active; [ ] = remark or other dose. This is a sample that favours compounds with a hit; in the whole collection about 6% have one here. The call rests on the fitted dose curve; in most records, active means well fitted curve in the direction sought with a large enough effect; inconclusive means small, poorly fitted or top-dose-only effect, or another doubt; inactive means no such curve, though single readings can be large; an effect the other way counts as inactive or inconclusive. Unless noted, on the % scale 0 is the no-effect control and ±100 the full control effect; potency means the concentration at half of the fitted maximal effect.

SMILES | Tau fluor cs | PLK1 PBD block | Sfp PPTase inh | Tau fibril ThT | VDR inh | Tau FP inhib
NS(=O)(=O)c1cccc(NC(=O)c2cc3ccccc3o2)c1 | -13.5% | 21.2µM* | 1.2% | -0.6% | -14.5% | -10.0%
Cc1ccc(N2C(=O)CCC(C(=O)O)C2c2cccs2)cc1 (stereo not drawn) | . | -8.6% | 14.5% | . | 1.6% | .
O=C(NC1CC1)c1sc2ccccc2c1Cl | . | -9.9% | 7.0% | . | -16.7% | .
CCCCn1c(SCC(=O)Nc2nccs2)nc2ccccc2c1=O | -10.0% | -4.4% | -13.4% | ? | -3.2% | -4.6%
O=C(CN1CCN(c2ccc(O)cc2)CC1)Nc1ccc(SC(F)F)cc1 | -29.6% | -6.5% | 35.5µM* | ? | 5.0% | 10.8%
Cc1cc(SCC(=O)Nc2ccc(F)cc2F)nc(=O)[nH]1 | 5.0% | . | . | -9.2% | -1.0% | 0.8%
Cc1ccc(C)c(S(=O)(=O)Nc2ccc(O)c3ccccc23)c1 | . | 23.8µM* | 70.8µM* | . | ? | .
CCOC(=O)c1sc(NC(=O)CSc2nnc(-c3ccco3)n2CC)c(C(=O)OCC)c1C | -17.1% | -16.0% | 25.1µM* | ? | 20.0% | 0.2%
Cc1ccc(-c2nc(NC(=O)CSc3nnc4scc(-c5ccccc5)n34)ns2)cc1 | -9.9% | ? | 35.5µM* | -13.0% | -13.7% | -8.2%
Cc1[nH]c2ccccc2c1CCN(Cc1cccnc1)C(=S)Nc1ccc(F)cc1 | ? | -0.5% | -2.4% | -11.3% | -20.9% | 12.8%
O=C(N=Nc1c(O)[nH]c2ccccc12)c1cccc(S(=O)(=O)Nc2ccccc2Cl)c1 | -27.2% | 29.9µM* | ? | ? | -21.9% | -13.1%
C/C(=N\Nc1nc(-c2ccccc2O)nc2ccccc12)c1ccccc1 | ? | -5.1% | 3.2% | -8.2% | -1.0% | -2.7%
O=C(/C=C/c1ccccc1)c1ccc2c(c1)OCO2 | -7.5% | -7.9% | -6.3% | ? | ? | 13.6%
COc1nc(N/N=C/c2ccc(-c3ccccc3[N+](=O)[O-])o2)nc(N2CCOCC2)n1 | 10.1% | -26.6% | 14.1µM* | 10.4% | ? | 3.6%
CC(C)CSCC1OC(n2cnc3c(N)nccc32)C(O)C1O (stereo not drawn) | . | -7.1% | . | . | . | .
CCCn1c(SCc2nc(-c3cc(OC)ccc3OC)no2)nnc1-c1ccc(Cl)cc1 | -12.0% | . | . | -10.8% | 4.5% | 4.1%
CCc1nnc(NC(=O)c2sc3nc4c(cc3c2N)CCCCC4)s1 | -17.8% | -12.9% | 0.8% | 1.41µM* | 5.0% | 17.2%
COC(=O)c1c(SCC(=O)NC2CCCCC2)[nH]c2ccccc2c1=O | . | -6.4% | -6.9% | . | 22.1% | .
N#Cc1nc(-c2cccc3ccccc23)oc1NCC1CCCO1 (stereo not drawn) | 15.8µM*[quencher] | -2.8% | ? | ? | -21.3% | ?
COCCNc1nc(NCc2cccc(OC)c2)c2sc(-c3ccccc3)cc2n1 | . | -1.2% | . | . | . | .
COc1ccc(CCN2CCCn3c2nc2c3c(=O)[nH]c(=O)n2C)cc1OC | . | -0.4% | 15.1% | . | -5.3% | .
CCCCCCSC1=C(C#N)C(=O)NC2(CCCCC2)S1 | -26.5% | 26.7µM* | 18.7% | ? | ? | -1.6%
CCOc1cccc(C(=O)NCc2ccccc2)c1 | -5.2% | 1.5% | 13.0% | 2.2% | 5.0% | -2.2%
O=C(O)c1ccc(N/N=C/C2=C(N3CCOCC3)C(=C\c3ccccc3)/CC2)cc1 | ? | ? | 50.1µM* | ? | ? | 1.7%
N#CCSc1nc2c(cc1C#N)CCCC2 | -13.1% | -12.8% | ? | -5.0% | -18.1% | 0.2%
SMILES | Tau fluor cs | PLK1 PBD block | Sfp PPTase inh | Tau fibril ThT | VDR inh | Tau FP inhib
CCN(c1ccccc1)c1cc(NC)[n+](C)c(C)n1 | -3.6% | . | 12.7% | -1.0% | 0.5% | 1.0%
CC1CCC2C(=O)N(c3ccc(C(=O)Oc4cccc5cccnc45)cc3)C(=O)C2C1 (stereo not drawn) | -29.4% | 0.0% | 10µM* | ? | -1.6% | ?
O=C(CCl)N1c2ccccc2OCC1c1ccccc1 (stereo not drawn) | 5.4% | ? | ? | 12.2% | -26.5% | 3.2%
Cc1cnc(CNc2ncncc2-c2ccccc2C)cn1 | . | . | ? | . | -24.5% | .
O=C(c1ccc(Cl)cc1)N1CCC(c2ccncc2)CC1 | 12.5% | . | . | 12.4% | -17.9% | -1.9%
Cc1ccc(CNC(=O)c2ccc([N+](=O)[O-])o2)cc1 | -3.5% | -0.9% | 16.5% | -3.1% | -10.8% | 1.6%
COc1cccc(/C=C/c2nc(C#N)c(N3CCN(C)CC3)o2)c1 | -23.4% | . | . | -7.3% | 13.7% | -17.0%
Cc1ccc(N2NC(C)(c3cccs3)NC2=S)cc1 (stereo not drawn) | ? | ? | 70.8µM* | 15.8µM* | ? | -8.3%
CC(=O)c1sc(C(=O)O)c(-c2ccco2)c1-c1ccco1 | 0.7% | ? | 17.8µM* | -9.3% | -22.5% | 6.1%
Cc1cccc(OC(C)C(=O)N2CCC(c3nc4ccccc4o3)CC2)c1C (stereo not drawn) | 0.2% | . | . | -12.0% | -5.2% | 10.5%
COc1cc(OC)c2c(-c3ccccc3)cc(=O)oc2c1C(CCN1CCCCC1)c1ccc2c(c1)OCO2 (stereo not drawn) | 5.5% | 3.9% | 12.6µM*! | -6.4% | 5.2% | 7.5%
Cc1nn2c(=O)cc(COc3ccc(/C=C(\C#N)C(=O)Nc4ccc(F)cc4)cc3)nc2s1 | 5.5% | . | . | ? | -2.6% | 5.2%
CCOC(=O)c1ccc(CNCc2ccccc2)cc1 | 1.6% | -19.0% | 7.7% | -3.2% | -12.5% | 8.9%
CCN1C[C@@H]2[C@@H]3C(=O)N(C)C(=O)[C@@H]3[C@](Cc3ccccc3)(C1=O)N2C(=O)c1ccc(Cl)cc1 | . | 0.9% | . | . | -14.5% | .
COc1ccccc1NC(=O)c1ccccc1NC(=O)c1cc(Cl)ccc1NC(=O)c1ccco1 | -28.6% | -4.6% | 15.8µM* | 6.5% | 7.0% | ?
Cn1c(NN)nc2ccccc2c1=O | -26.5% | 3.5% | 17.8µM* | ? | -4.9% | -15.2%
O=C(CSc1nnc(CNC(=O)c2ccco2)o1)Nc1ccccc1F | . | 21.2µM* | 39.8µM* | . | -5.1% | .
CCOc1cc(/C=C2\C(=N)N3N=C(S(=O)(=O)CC)SC3=NC2=O)ccc1OC(=O)c1ccco1 | . | ? | ? | . | 10.3% | .
O=C(NCCc1ccccc1)c1ccc(CSc2nc3ccncc3n2Cc2ccccc2)cc1 | -26.0% | . | . | -5.8% | 11.4% | 1.1%
Cc1[nH]c2ccccc2c1/C=N/NC(=O)c1cc(-c2cccs2)[nH]n1 | 12.6µM*[quencher] | -7.0% | -5.6% | 5.62µM* | 4.3% | ?
CCN1CCN(CCOc2ccc(Br)cc2C)CC1 | -2.5% | -2.2% | 50.1µM* | -2.7% | ? | -2.4%
